Consider eight compounds from PubChem BioAssay (Tox21).

“And” between values parts separate entries of the source, which are not always exact repeats. Identical values can stand only once. Results filed as inconclusive are left out. More than one record can exist for a structure, and the calls need not agree. The source made the active and inactive calls. Unless noted, calls follow the shape of the full dose curve.

Assay [1] is described as follows: Nuclear factor erythroid 2-related factor 2/antioxidant responsive element (Nrf2/ARE) small molecule agonists: qHTS cell viability counter screen in human keratinocytes (AID 1919968; active = well fitted curve in the direction sought with a large enough effect in the repeat runs; an effect the other way counts as inactive or inconclusive; also: nearly all actives have a fitted effect of over 55% in size; also: potency is read from the fitted curve at half-maximal effect). Summed up:
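Cytotoxicity was multiplexed with the Nrf2/ARE luciferase assay in the same wells. Stably transfected HaCaT keratinocytes were treated with test compounds for 23 h at 37 C. Cell viability was then measured by CellTiter-Fluor fluorescence.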
(In qHTS, concentration-response curves come from the screen itself.)

The nature of assay [2]: Nuclear factor erythroid 2-related factor 2/antioxidant responsive element (Nrf2/ARE) small molecule agonists: luciferase reporter gene qHTS assay in human keratinocytes (AID 1919969). Also: nearly all actives have a fitted effect of over 35% in size. Also: potency is read from the fitted curve at half-maximal effect. On the technique in general: Reporter assays use an easily measured gene product as a stand-in for the process of interest.
In assay [3] the target is Gonadotropin-releasing hormone receptor (Homo sapiens) (UniProt P30968). As to the kind of experiment: Human gonadotropin-releasing hormone receptor (GnRHR) small molecule agonists, calcium flux assay in GnRHR-HEK293 cells (AID 1920063). Also: nearly all actives have a fitted effect of over 35% in size. Summed up: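 Agonist activity was measured as intracellular calcium flux in HEK293 cells engineered to stably express human GnRHR. After dye loading for 1 hour at 37 C, compounds in DMSO were added and fluorescence was followed for 3 minutes.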
For orientation: A change in cytosolic calcium serves as a functional read-out for many receptors and channels.

Assay [4] concerns the target KiSS-1 receptor (Homo sapiens) (UniProt Q969F8). As to the kind of experiment: Human kisspeptin (KISS1R) small molecule agonists, calcium flux assay in KISS1R-HEK293 cells (AID 1920064; active = well fitted curve in the direction sought with a large enough effect in the repeat runs; an effect the other way counts as inactive or inconclusive). Summed up: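 Agonist activity is monitored as intracellular calcium rise in engineered HEK293 cells carrying human KISS1R. Cells are dye-loaded for 1 h at 37 C before compound addition, and fluorescence is recorded for 3 min.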

The nature of assay [5]: G protein-coupled receptor (GPCR) small molecule agonists, calcium flux assay: HEK293 wild type cell line counter screen (AID 1920065). In short, it runs like this: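 Seed cells, incubate 18 h (37 C, 5% CO2); add calcium dye, 1 h at 37 C; pin-transfer compounds, ATP control or DMSO; read fluorescence 480/540 nm each second for 3 min.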
Assay [6] is described as follows: p53 small molecule agonists, cell-based qHTS assay with human liver microsomes (AID 1963577).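 Also: p53 response element beta-lactamase reporter cells with liver microsomes plus NADPH.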 Summed up: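 Metabolically competent format: test substances, human liver microsomes and NADPH (both 0.5 mg/mL final) incubated with p53RE-bla cells 16 h at 37 C. Beta-lactamase reporter signal then quantified by fluorescence.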
A short description of assay [7]: p53 small molecule agonists, cell-based qHTS assay with rat liver microsomes (AID 1963578). Summed up: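 Each plate received p53RE-bla cells, then compound, then rat liver microsomes and NADPH (both 0.5 mg/mL final). Plates were held 16 h at 37 C, and beta-lactamase activity was detected with LiveBLAzer over 2 h.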
The nature of assay [8]: p53 small molecule agonists, cell-based qHTS assay with human liver microsomes: qHTS cell viability counter screen (AID 1963579). Also: nearly all actives have a fitted effect of over 45% in size. In short, it runs like this: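 Tox21 library compounds, delivered from DMSO stocks, were tested on p53RE-bla cells together with 0.5 mg/mL human liver microsomes and 0.5 mg/mL NADPH (final) over 16 h at 37 C; CellTiter-Glo luminescence served as the cytotoxicity measure.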

The nature of assay [9]: p53 small molecule agonists, cell-based qHTS assay with rat liver microsomes: qHTS cell viability counter screen (AID 1963580). Also: nearly all actives have a fitted effect of over 45% in size. In short, it runs like this: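 Cytotoxicity counter screen: intracellular ATP measured by CellTiter-Glo luminescence in the same wells as the beta-lactamase reporter read, on HCT-116 p53RE-bla cells exposed 16 h at 37 C to compounds with rat liver microsomes and NADPH, each 0.5 mg/mL final.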

A short description of assay [10]: p53 small molecule agonists, cell-based qHTS assay (AID 1963582; active = well fitted activation curve with a large enough effect in the signal ratio in the repeat runs, not every such curve was filed as active; the % refers to the signal ratio). In short, it runs like this:
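Cells carrying a p53-responsive bla reporter are treated with test compounds for 16 h at 37 C; beta-lactamase activity is then detected with LiveBLAzer B/G FRET substrate after 2 h at room temperature.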

The target in assay [11] is 5-hydroxytryptamine receptor 2A (Homo sapiens) (UniProt P28223). Kind of assay: 5-hydroxytryptamine receptor 2A (HTR2A) small molecule antagonists, cell-based qHTS assay (AID 1963586). Also: nearly all actives have a fitted effect of over 45% in size. Summed up:
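CHO cells stably expressing human HTR2A were plated for 18 h at 37 C, then loaded with calcium dye for 1 h. Compounds were preincubated 5 min at room temperature before DOI (4 nM solution) was added. Kinetic fluorescence was read for 3 min.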

Assay [12] shares this target. As to the kind of experiment: 5-hydroxytryptamine receptor 2A (HTR2A) small molecule agonists, cell-based qHTS assay (AID 1963587). Also: nearly all actives have a fitted effect of over 30% in size. In short, it runs like this:
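CHO cells stably expressing human HTR2A, plated 18 h, loaded with calcium dye 1 h at 37 C. Agonist mode: compounds added and intracellular calcium fluorescence recorded kinetically for 2 min at 1 sec intervals.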

For assay [13], the target named is Muscarinic acetylcholine receptor M1 (Homo sapiens) (UniProt P11229). Kind of assay: Cholinergic receptor muscarinic 1 (CHRM1) small molecule antagonists, cell-based qHTS assay (AID 1963588). Also: nearly all actives have a fitted effect of over 40% in size. In short, it runs like this:
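Compounds were tested at 15 concentrations in three independent runs. Dye-loaded CHRM1-CHO cells were exposed 5 min at room temperature before stimulation by acetylcholine added at 50nM. Intracellular calcium was read kinetically on FDSS for 3 min.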

Assay [14] shares this target. As to the kind of experiment: Cholinergic receptor muscarinic 1 (CHRM1) small molecule agonists, cell-based qHTS assay (AID 1963589). Also: nearly all actives have a fitted effect of over 35% in size. Summed up:
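Cells were plated and incubated 18 h at 37 C/5% CO2, loaded with calcium dye for 1 h at 37 C, then treated with compounds in DMSO. Fluorescence was recorded kinetically at 1 sec intervals.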

The nature of assay [15]: cAMP Responsive Elements (CRE) small molecule agonists, cell-based qHTS assay (AID 1963590). In short, it runs like this:
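Cells carrying a CRE-driven beta-lactamase reporter (HEK 293T) are seeded, incubated overnight (18 h), and treated with test compounds for 3 h at 37 C; reporter activity is then detected with a FRET substrate after 2 h at room temperature.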

A short description of assay [16]: cAMP Responsive Elements (CRE) small molecule antagonists, cell-based qHTS assay (AID 1963591; active = well fitted inhibition curve with a large enough effect in the signal ratio in the repeat runs, not every such curve was filed as active; the % refers to the signal ratio). In short, it runs like this: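 Cells (CRE-bla HEK 293T, DMEM with 10% dialyzed FBS and 25 mM HEPES) are seeded and incubated 18 h. Compounds are added with NKH477 agonist at 0.25 uM final for 3 h, then FRET substrate for 2 h.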
In assay [17] the target is Beta-2 adrenergic receptor (Homo sapiens) (UniProt P07550). Kind of assay: Adrenergic beta2 receptor (ADRB2) small molecule antagonists, cell-based qHTS assay (AID 1963592). Also: series mostly up to about 92 µM; nearly all actives have a fitted effect of over 50% in size. Summed up: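 Assay format: CHO-ADRB2 cells, 18-20hr seeding at 37C/5% CO2, then compound plus 1nM isoproterenol agonist mix for 0.5hr RT. Homogeneous time-resolved fluorescence cAMP detection after 1hr, expressed as 665/615 nm ratio.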

For assay [18], the target named is D(2) dopamine receptor (Homo sapiens) (UniProt P14416). As to the kind of experiment: Dopamine D2 receptor (DRD2) small molecule agonists, cell-based qHTS assay (AID 1963594). Also: nearly all actives have a fitted effect of over 35% in size. Summed up:
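HEK293 cells stably expressing human DRD2, pre-treated with PDE inhibitor Ro20-1724 (0.1 mM final) and compound 10 min at room temperature, then stimulated with NKH477 (200nM […]) for 30 min. cAMP read by HTRF (665/620 nm).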

For assay [19] the target is unchanged. Kind of assay: Dopamine D2 receptor (DRD2) small molecule antagonists, cell-based qHTS assay (AID 1963595; active = well fitted inhibition curve with a large enough effect in the signal ratio in the repeat runs, with a control signal flat; the % refers to the signal ratio). Summed up: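 HEK293 cells stably expressing DRD2 were preincubated with 0.1 mM Ro20-1724, then with compound for 10 min at room temperature. Cells were stimulated with 200 nM NKH477 plus 12 nM quinpirole for 30 min, and cAMP was read by HTRF.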
A short description of assay [20]: p53 small molecule agonists, cell-based qHTS assay: qHTS cell viability counter screen (AID 1963581). Also: nearly all actives have a fitted effect of over 45% in size. Summed up: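 Viability was counter-screened in parallel with the p53 agonist reporter by measuring intracellular ATP luminescence in the same HCT-116 p53RE-bla wells after 16 h compound treatment at 37 C.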

Chain of Muscarinic acetylcholine receptor M1 (Homo sapiens) (P11229 whole entry, looked up): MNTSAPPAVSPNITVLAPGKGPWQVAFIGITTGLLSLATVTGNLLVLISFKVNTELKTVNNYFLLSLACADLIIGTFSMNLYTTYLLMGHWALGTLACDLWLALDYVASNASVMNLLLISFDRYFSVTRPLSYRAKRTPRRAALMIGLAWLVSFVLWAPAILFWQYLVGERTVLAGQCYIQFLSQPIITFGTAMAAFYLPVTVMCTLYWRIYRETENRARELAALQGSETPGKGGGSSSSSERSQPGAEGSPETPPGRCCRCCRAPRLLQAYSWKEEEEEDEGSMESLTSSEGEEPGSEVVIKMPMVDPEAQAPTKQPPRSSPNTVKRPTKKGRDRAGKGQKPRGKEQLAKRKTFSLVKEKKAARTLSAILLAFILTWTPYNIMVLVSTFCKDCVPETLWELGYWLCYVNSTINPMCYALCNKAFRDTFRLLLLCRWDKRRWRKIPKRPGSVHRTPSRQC
Chain of 5-hydroxytryptamine receptor 2A (Homo sapiens) (P28223 whole entry, looked up): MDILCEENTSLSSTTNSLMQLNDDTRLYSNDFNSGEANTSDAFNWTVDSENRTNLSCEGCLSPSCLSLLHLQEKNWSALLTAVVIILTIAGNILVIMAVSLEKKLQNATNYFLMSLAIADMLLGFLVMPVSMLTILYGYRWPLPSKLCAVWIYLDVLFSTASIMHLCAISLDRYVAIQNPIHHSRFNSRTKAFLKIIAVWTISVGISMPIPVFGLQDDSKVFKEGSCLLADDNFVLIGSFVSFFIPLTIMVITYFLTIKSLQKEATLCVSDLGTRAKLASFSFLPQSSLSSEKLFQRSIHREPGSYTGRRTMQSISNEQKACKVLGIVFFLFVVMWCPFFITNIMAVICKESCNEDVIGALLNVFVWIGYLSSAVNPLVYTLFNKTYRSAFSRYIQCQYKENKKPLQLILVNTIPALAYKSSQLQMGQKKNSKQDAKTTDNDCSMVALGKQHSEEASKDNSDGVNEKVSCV
Chain of D(2) dopamine receptor (Homo sapiens) (P14416 whole entry, looked up): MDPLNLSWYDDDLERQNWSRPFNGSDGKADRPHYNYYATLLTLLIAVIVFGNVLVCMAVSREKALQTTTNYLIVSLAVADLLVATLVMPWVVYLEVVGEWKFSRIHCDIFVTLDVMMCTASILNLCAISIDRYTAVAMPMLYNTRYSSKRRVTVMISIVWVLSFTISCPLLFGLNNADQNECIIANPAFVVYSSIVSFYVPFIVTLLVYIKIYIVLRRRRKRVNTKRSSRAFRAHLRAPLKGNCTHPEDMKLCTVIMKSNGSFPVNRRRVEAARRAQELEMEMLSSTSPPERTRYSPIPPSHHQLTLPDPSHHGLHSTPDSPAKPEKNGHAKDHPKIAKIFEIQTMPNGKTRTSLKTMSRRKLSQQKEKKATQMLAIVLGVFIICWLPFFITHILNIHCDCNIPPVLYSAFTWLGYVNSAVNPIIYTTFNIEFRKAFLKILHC
Chain of Gonadotropin-releasing hormone receptor (Homo sapiens) (P30968 whole entry, looked up): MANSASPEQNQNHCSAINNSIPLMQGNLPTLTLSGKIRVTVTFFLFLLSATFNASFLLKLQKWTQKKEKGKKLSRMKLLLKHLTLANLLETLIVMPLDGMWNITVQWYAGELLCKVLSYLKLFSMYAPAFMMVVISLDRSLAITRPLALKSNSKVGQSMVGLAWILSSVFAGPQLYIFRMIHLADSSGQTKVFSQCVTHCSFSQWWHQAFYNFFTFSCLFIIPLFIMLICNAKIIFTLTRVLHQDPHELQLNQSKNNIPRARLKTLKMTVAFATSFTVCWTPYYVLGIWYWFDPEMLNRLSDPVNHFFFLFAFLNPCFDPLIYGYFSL
Chain of Beta-2 adrenergic receptor (Homo sapiens) (P07550 whole entry, looked up): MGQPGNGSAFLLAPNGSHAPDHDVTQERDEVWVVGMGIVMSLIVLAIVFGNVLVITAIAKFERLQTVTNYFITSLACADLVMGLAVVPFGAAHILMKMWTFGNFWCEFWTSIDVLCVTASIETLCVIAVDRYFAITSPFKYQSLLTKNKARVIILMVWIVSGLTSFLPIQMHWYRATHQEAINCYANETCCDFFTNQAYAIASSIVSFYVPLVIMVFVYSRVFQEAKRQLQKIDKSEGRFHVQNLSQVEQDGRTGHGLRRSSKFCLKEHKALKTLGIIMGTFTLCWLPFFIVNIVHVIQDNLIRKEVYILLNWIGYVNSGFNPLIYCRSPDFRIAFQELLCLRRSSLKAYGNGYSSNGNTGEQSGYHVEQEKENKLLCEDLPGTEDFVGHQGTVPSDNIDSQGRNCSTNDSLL
Chain of KiSS-1 receptor (Homo sapiens) (Q969F8 whole entry, looked up): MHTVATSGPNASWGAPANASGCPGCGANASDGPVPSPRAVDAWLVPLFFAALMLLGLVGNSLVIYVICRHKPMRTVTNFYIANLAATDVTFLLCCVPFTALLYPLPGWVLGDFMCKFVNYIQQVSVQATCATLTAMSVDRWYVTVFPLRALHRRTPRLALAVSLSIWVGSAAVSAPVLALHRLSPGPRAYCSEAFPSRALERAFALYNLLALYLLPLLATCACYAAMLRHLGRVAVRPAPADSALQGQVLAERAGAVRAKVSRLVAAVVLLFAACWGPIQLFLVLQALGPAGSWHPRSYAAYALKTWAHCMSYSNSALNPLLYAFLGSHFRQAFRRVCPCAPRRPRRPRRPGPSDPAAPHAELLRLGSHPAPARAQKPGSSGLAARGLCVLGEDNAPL

For the compound `CCOC(=O)N(C)N=O`, the Potency result in assay [1], in assay [2], in assay [3], in assay [4], in [5] and in assay [6] was “inactive” throughout. Besides, the Potency result in assay [7], in assay [8], in [9], in [10], in assay [11] and in assay [12] was “inactive” in each case. In addition, the Potency entry in assay [13], in assay [14], in assay [15], in assay [16], in assay [17] and in assay [18] was “inactive” in each case. Besides, in [19], the Potency result is “inactive”.

In the case of `ClCC1CO1` (stereo unspecified), the Potency result in [1], in assay [2], in [3], in assay [4], in assay [5] and in assay [6] was “inactive” in each case. For the same compound, the Potency result in assay [7], in assay [8], in assay [9], in [11], in assay [12] and in [13] was “inactive” throughout. Further, the Potency entry in assay [14], in [15], in assay [16], in [17] and in assay [18] was “inactive” throughout.

Regarding `Cc1ccc(N)cc1`, the Potency result in [1], in assay [3], in [4], in assay [5], in assay [6] and in assay [7] was “inactive” each time. The Potency entry in [8], in [9], in [10], in assay [11], in assay [12] and in assay [13] was “inactive” in each case. For the same compound, the Potency result in assay [14], in [15], in assay [16], in assay [17], in assay [18] and in assay [19] was “inactive” in each case. The Potency entry in [2] was “inactive and 48.6 µM (active)”.

In the case of `CCCCCCCCCCCCCCCl`, the Potency result in [1], in assay [2], in assay [3], in assay [4], in assay [5] and in assay [6] was “inactive” in each case. Further, the Potency result in assay [7], in assay [8], in assay [9], in [10], in [11] and in assay [12] was “inactive” in each case. Besides, the Potency result in [13], in [14], in [15], in [16] and in assay [18] was “inactive” in each case.

For the compound `CNC(=O)Oc1c(C(C)(C)C)cc(C)cc1C(C)(C)C`, the Potency result in [1], in assay [3], in assay [4], in [5], in assay [6] and in assay [7] was “inactive” each time. For the same compound, the Potency entry in assay [8], in assay [9], in [10], in assay [11], in [12] and in [13] was “inactive” throughout. Further, the Potency entry in [14], in assay [15], in [17], in [18] and in [19] was “inactive” throughout. For the same compound, the Potency in assay [2] was 61.1 µM (active).

As for `ClC1=C(Cl)C2(Cl)C3C(Cl)C(Cl)CC3C1(Cl)C2(Cl)Cl` (stereo unspecified), the Potency was 30.5 µM (active) and 43.3 µM (active) in assay [1]; 4.84 µM (active) and 12.2 µM (active) in assay [2]. The Potency result in assay [3], in assay [4], in assay [5], in [6], in assay [7] and in assay [8] was “inactive” in each case. Also, the Potency entry in assay [9], in [20], in [11], in [12], in [13] and in assay [14] was “inactive” throughout. The Potency result in assay [18] is “inactive”.

In the case of `OCCOc1ccccc1`, the Potency entry in [1], in [2], in [3], in [4], in assay [5] and in assay [6] was “inactive” each time. Moreover, the Potency result in assay [7], in assay [8], in assay [9], in [10], in [11] and in assay [12] was “inactive” in each case. The Potency entry in [13], in assay [14], in [15], in assay [16], in assay [17] and in assay [18] was “inactive” throughout. The Potency result in [19] was “inactive”.

With `CCCOC(=O)c1cncn1C(C)c1ccccc1` (stereo unspecified), the Potency entry in assay [1], in [2], in [3], in assay [4], in assay [5] and in assay [6] was “inactive” in each case. For the same compound, the Potency result in assay [7], in assay [8], in [9], in assay [10], in assay [11] and in assay [12] was “inactive” throughout. Also, the Potency entry in assay [14], in assay [15], in assay [16], in [17] and in assay [18] was “inactive” each time.
